A selection: hits, their analogues and other compounds. The true share with any hit is near 2.8%.
SNCA viab count – cell viability loss counter-screen; HEK-293-SNCA-luc viability, GF-AFC fluorescence, 24 h; Potency, µM (series often up to 57.1 µM), for inactives: at the top dose activity change, negative = cytotoxicity, hits mostly cytotoxic; hit rate 0.12% among 150,000; AID 1671193;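 also: potency is read from the fitted curve at half-maximal effect; 0% = DMSO-treated cells and -100% = medium-only wells without cells; nearly all actives have a fitted effect of over 30% in size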
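HEK-293-SNCA-luc cells (1500/well) plated 24 h, then exposed 24 h to a dilution series; GF-AFC added 30 min at 37C, fluorescence 405/540 nm; normalised to medium-only and DMSO wells, Hill fit.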
KDM5B inh – blocks human KDM5B histone demethylase activity; Q9UGL1; KDM5B demethylase, FDH-coupled NADH fluorescence (FDH is formaldehyde dehydrogenase); Potency, µM (series often up to 57.7 µM), hits mostly inhibitors; hit rate 2.6% among 220,000; AID 1347165; also: potency is read from the fitted curve at half-maximal effect; 0% is about no effect; nearly all actives have a fitted effect of over 70% in size
Target sequence (Q9UGL1 whole entry, looked up): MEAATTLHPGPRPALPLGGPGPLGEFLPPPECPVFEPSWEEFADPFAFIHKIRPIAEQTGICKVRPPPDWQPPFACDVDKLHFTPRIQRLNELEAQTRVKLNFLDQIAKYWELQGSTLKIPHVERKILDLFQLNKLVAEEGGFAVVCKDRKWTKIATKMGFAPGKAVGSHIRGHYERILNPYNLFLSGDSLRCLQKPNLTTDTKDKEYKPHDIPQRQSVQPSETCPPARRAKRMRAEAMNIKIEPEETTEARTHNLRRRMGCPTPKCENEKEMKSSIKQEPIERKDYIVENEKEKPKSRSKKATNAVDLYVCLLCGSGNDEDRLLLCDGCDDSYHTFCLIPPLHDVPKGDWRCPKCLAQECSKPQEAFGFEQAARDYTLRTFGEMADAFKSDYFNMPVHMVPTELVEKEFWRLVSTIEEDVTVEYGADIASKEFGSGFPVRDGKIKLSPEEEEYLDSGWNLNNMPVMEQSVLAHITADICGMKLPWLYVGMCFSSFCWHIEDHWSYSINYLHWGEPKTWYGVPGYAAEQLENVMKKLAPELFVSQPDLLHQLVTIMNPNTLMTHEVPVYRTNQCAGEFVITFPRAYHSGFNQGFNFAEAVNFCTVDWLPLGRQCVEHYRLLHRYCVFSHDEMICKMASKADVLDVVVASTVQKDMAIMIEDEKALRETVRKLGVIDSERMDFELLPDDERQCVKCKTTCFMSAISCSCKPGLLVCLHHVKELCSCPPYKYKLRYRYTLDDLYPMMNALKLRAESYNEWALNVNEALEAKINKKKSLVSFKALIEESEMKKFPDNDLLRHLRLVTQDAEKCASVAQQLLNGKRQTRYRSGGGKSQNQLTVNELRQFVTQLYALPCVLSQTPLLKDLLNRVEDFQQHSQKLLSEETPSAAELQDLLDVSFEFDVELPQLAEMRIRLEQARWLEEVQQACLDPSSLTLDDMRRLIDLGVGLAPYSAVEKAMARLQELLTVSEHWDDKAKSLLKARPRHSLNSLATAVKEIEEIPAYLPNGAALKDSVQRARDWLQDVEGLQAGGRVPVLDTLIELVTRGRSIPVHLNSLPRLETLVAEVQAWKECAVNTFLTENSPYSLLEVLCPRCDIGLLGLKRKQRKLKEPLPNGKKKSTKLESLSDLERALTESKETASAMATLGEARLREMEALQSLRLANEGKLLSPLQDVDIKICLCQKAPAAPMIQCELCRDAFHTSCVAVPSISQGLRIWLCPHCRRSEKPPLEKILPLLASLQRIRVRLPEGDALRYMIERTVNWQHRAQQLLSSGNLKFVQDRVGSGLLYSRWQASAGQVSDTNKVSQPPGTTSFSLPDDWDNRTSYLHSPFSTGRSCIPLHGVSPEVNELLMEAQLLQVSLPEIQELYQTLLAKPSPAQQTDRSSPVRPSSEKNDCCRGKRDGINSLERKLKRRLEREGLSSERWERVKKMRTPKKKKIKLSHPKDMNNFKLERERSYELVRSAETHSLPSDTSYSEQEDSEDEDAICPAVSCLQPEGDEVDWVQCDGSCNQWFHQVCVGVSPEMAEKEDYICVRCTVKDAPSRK
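Compound dilutions met 200 nM (final) KDM5BΔAP for 10 min at room temperature before substrate addition. The substrate mix held 12.5 µM H3K4me3 with cofactors 25 µM α-ketoglutarate and 50 µM Fe²⁺. NADH signal gain over 30 min defined activity.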
IP6K1 inh – blocks human inositol hexakisphosphate kinase 1; Q92551; IP6K1 kinase, ADP-Glo luminescence, 2 h; hits give low values; activity change, % (series mostly up to about 58 µM); hit rate 0.81% among 140,000; in the data active = activity change below about -25%; also: % is scaled to controls: 0 for no effect and ±100 for the full control effect
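ADP-Glo luminescence measures ADP made by human IP6K1 during a 2 h RT reaction with ATP/IP6 (mix at 1.3 mM/130 uM); top library doses 57.5 and 19.1 uM final.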
SNCA expr inh – SNCA gene expression inhibition; HEK-293 SNCA-luciferase knock-in, luminescence, 24 h; Potency, µM (highest dose often 57.2 µM), inactives show top-dose activity change, negative = inhibition, most hits filed as inhibitors; hit rate 0.17% among 140,000;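 also: potency is read from the fitted curve at half-maximal effect; plate controls were DMSO cells for no effect and cell-free wells for full effect; nearly all actives have a fitted effect of over 45% in size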
The depositor's hits bear a star; i = inactive; ? = inconclusive; / = no result shown; [ ] = another dose, or the depositor's remark. Unless noted, calls follow the shape of the dose curve; as a rule, active = well fitted curve in the direction sought with a large enough effect; inconclusive = small, poorly fitted or top-dose-only effect, or another doubt; inactive = no such curve, though single readings can be large; an effect the other way counts as inactive or inconclusive.

SMILES	SNCA viab count	KDM5B inh	IP6K1 inh	SNCA expr inh
CN(C)C[C@@H]1CN(c2ccccn2)C[C@H]1NC(=O)c1cnco1	-1%	32µM*	8	-4%
O=C(c1ccccc1C(F)(F)F)N1CCc2c(nc3cc[nH]n3c2=O)C1	11%	25µM*	13	-9%
O=C(N[C@H]1C[C@H]2C(=O)Nc3ccc(-c4cccs4)cc3C(=O)N2C1)c1ccccc1	-28%[87.6 µM]	32µM*	-17	?
COc1ccc(CN2CCn3c(nnc3C3CCNCC3)C2)cc1	5%	i	3	34%
COc1ccc(-c2cnc3[nH]cc(CC(=O)N4CCOCC4)c3c2)cn1	-5%[87.6 µM]	?	-12	43%[87.6 µM]
CN(C)CCNC(=O)c1ccc(-c2nnc3ccc(NC(=O)C4CCC4)cn23)cc1	3%	?	0	3%
FC(F)(F)c1ccc(C=Cc2nc(COc3ccc(CCCCn4ccnn4)cc3)co2)cc1	3%	/	/	?
COc1cccc(-c2cc3c(=O)n(CCNC(=O)c4cc(Cl)ccc4F)ccn3n2)c1	1%	25µM*	-13	29%
CCc1n[nH]c(CC2CCN(C(=O)Nc3ccc4c(c3)OCCO4)CC2)n1	2%	22µM*	16	-28%
O=C(CCc1nc(-c2ccccc2)no1)Nc1nc2ccccc2s1	/	i	/	/
O=c1ncn(Cc2ccccc2)c2ccc(-c3ccc(F)cc3F)nc12	8%[87.6 µM]	28µM*	16	58%[87.6 µM]
CCCc1cc(CN(C)c2nc(CCN)nc3sc(C)c(C)c23)[nH]n1	-9%	22µM*	19	-11%
Cc1ccc(OCCC2CCN(C(=O)c3ccsc3)C2)cc1 (stereo unspecified)	2%	i	23	8%
COc1ccc(C(=O)N2CCN(c3nc4c(OC)cccc4s3)CC2)cc1OC	-1%	i	6	-8%
O=C(NCCCn1cccn1)c1cccnc1N1CC2CC(C1)[C@H]1CCCC(=O)N1C2 (stereo partly specified)	-6%	28µM*	-2	-29%
O=C(NCc1cccs1)c1nc(-c2ccc(F)cc2)c2cnccn12	18%[87.6 µM]	40µM*	12	-5%[87.6 µM]
Cc1cccc(CN2CCN(C(=O)c3cnc4ccccn4c3=O)CC2=O)c1	-1%	32µM*	-4	?
COc1ccc(-c2ccnc(-c3nnc(C)n3C(C)C)c2)cc1OC	2%[87.6 µM]	35µM*	-7	-1%[87.6 µM]
CNC(=O)c1cc(-c2cccc(NC(C)=O)c2)cc2c1OCCN2Cc1cccnc1	-8%[87.6 µM]	?	5	79%[87.6 µM]
CCN(Cc1ccccc1)C(=O)CCC1CCN(S(=O)(=O)c2ccccc2)CC1	3%	25µM*	15	-29%
CCOC(=O)c1cc(-c2ccc(S(=O)(=O)Nc3ccc(F)c(Cl)c3)s2)on1	/	i	/	/
COCCNC(=O)c1cn2ccnc(-c3ccc(C)cc3)c2n1	-21%	i	20	30%
COCCNC(=O)Cc1c[nH]c2ncc(-c3ccc(OC)cc3)cc12	8%[87.6 µM]	35µM*	5	24%[87.6 µM]
O=C1NCCN2CC3(CCN(S(=O)(=O)Cc4ccccc4)CC3)CC12 (stereo unspecified)	-6%	?	2	17%
Cn1nc(CC(=O)Nc2ccc(OC(=O)c3ccccc3)cc2)c2ccccc2c1=O	/	i	/	/
SMILES	SNCA viab count	KDM5B inh	IP6K1 inh	SNCA expr inh
O=C(O)c1cc2c(c(S(=O)(=O)Nc3cc(Cl)ccc3F)c1)CCC2	/	i	/	/
Cc1cnn(CC(=O)N2CCC3(CC2)CN(c2ncccn2)CC3CO)c1 (stereo unspecified)	-2%	35µM*	4	-19%
CCOCC(=O)N1CCC2(CC1)C(OC)C(=O)N2CC1CC1 (stereo unspecified)	4%	/	2	26%
Cc1ccc(C)c(C(=O)NCc2nnc3cc(-c4nc(C(C)C)no4)ccn23)c1	12%	14µM*	39	3%
Clc1ccccc1C1(c2ccnc(-c3ccccc3)n2)CCNCC1	-9%	i	23	-11%
Fc1ccc(-c2ccnc3ncnn23)cc1	-7%	28µM*	9	-17%
CC(=O)Nc1ccc(S(=O)(=O)N[C@H]2CO[C@H]3[C@@H]2OC[C@@H]3Nc2nccc(-c3ccco3)n2)cc1	-19%	22µM*	17	-20%
O=S(=O)(c1ccccc1)c1nnn2c1nc(N1CCCCC1)c1ccccc12	4%	?	-4	8%
O=C1COc2ccc(-c3ccncc3)nc2CN1Cc1ccc(F)cc1	3%[87.6 µM]	25µM*	-9	-4%[87.6 µM]
CC1=C[C@@H](CNCc2cccnc2)[C@H](C(C)C)C[C@H]1Cc1nnc(-c2ccccc2)o1	?	i	-9	?
CCCNc1cc(N2CCC(CCC(=O)N3CCN(c4ccc(F)cc4)CC3)CC2)ncn1	-28%	i	3	?
Cc1ccc(C)c(OCC(=O)c2ccc3c(c2)N(CCCC(=O)NCC2CCCO2)C(=O)CO3)c1 (stereo unspecified)	?	i	-9	-22%
O=C(c1cccnc1)N1CCC(OC2CCN(Cc3cccnc3)CC2)CC1	-4%	i	3	1%
Cc1nc2cnccn2c1C(=O)NCc1ccc(F)cc1	/	/	18	/
O=C(NCCc1ccc(Cl)cc1)c1nc(-c2ccc(F)cc2)c2cnccn12	2%	32µM*	5	-8%
Cc1nn(Cc2ccccc2)c(C)c1[C@@H]1C=C[C@@H](NC(=O)c2ccc(F)c(Cl)c2)C1	?	28µM*	-12	?
COc1ccc(CCN(C)C2CCCN(c3ncccc3C#N)C2)cc1OC (stereo unspecified)	-21%	25µM*	25	-21%
COc1ccc(-c2nn(-c3ccc(F)cc3)c(OC(C)=O)c2-c2ccc(NC(C)=O)cc2)cc1OC	-12%	20µM*	29	19%
COc1cccc(-c2ccnc3c(-c4ccccc4)c(C)nn23)c1	-10%	i	4	55%
Cc1noc2c(Nc3ccc(C(N)=O)cc3)cc(-c3ccc(F)cc3)nc12	-17%[87.6 µM]	16µM*	7	-25%[87.6 µM]
CN1Cc2cccn2CC1CNC(=O)c1cccs1 (stereo unspecified)	-6%	20µM*	-5	-7%
O=C(NCCc1cnc[nH]1)c1cc(-c2ccccc2F)cc2c1OCCN2Cc1cccnc1	?	22µM*	-16	-2%
Cc1cc(C)c(CNC(=O)c2nc(Nc3ccccc3)cc3[nH]ccc23)c(=O)[nH]1	10%[87.6 µM]	16µM*	-18	13%[87.6 µM]
CCCCNC(C(=O)c1c[nH]c2ccccc12)c1ccccc1 (stereo unspecified)	/	i	/	/
C[S+](=O)([O-])c1ccc(-c2nc(C(=O)NCc3ccc(F)cc3)n3ccccc23)cc1	2%	89µM*	-16	-15%
O=C(c1cc(F)ccc1F)N1CCCC2(C1)NC(=O)N(Cc1cccc(Cl)c1)C2=O (stereo unspecified)	7%	i	-8	-14%
